Assay outcomes: PubChem BioAssay, National Center for Advancing Translational Sciences (NCATS)
Most compounds without a hit are left out; they make up all but 9% or so of the library.
G9a inh: G9a (human) methyltransferase inhibition; Q96KQ7; G9a H3K9 monomethylation, AlphaScreen, 2 h; Potency, µM (top dose mostly 102 µM), most hits filed as inhibitors; 350,000 tested, 8.8% active; note: nearly all actives have a fitted effect of over 75% in size
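Signal arises when biotinylated H3K9 peptide, once monomethylated, bridges streptavidin donor and antibody-captured acceptor beads. Enzyme at 20 nM was preincubated 15 min with test compounds; peptide 500 nM and SAM 20 uM then reacted for 2 h.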
PLK1 PBD inh: PLK1 (human) polo-box domain binding inhibition | Plk1 PBD binding of FITC phosphopeptide, fluorescence polarization | Potency, µM, usual class: inhibitors | 360,000 tested, 2.8% active | AID 720504; note: series mostly up to about 57 µM; nearly all actives have a fitted effect of over 65% in size
JMJD2A Tudor inh: JMJD2A Tudor domain (human) inhibition. O75164. AlphaScreen JMJD2A-Tudor / H3K4me3 peptide binding. Potency, µM (doses to about 114 µM), most hits filed as inhibitors. 390,000 tested, 4.4% active; note: nearly all actives have a fitted effect of over 50% in size
HP1b binding inh: HP1-beta chromodomain-methylated histone interaction inhibition | P83916 | AlphaScreen HP1-beta / biotin-H3K9me3 peptide binding | Potency, µM (titrated, usually from 114 µM), actives largely listed as inhibitors | 390,000 tested, 0.56% active | AID 540317; note: nearly all actives have a fitted effect of over 70% in size
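Compound inhibition of the preformed complex between 50 nM HP1-beta and 50 nM biotinylated H3K9me3 peptide was read by AlphaScreen. Buffer was PBS pH 7.4 with 0.01% Tween-20. Incubations ran 30 min at room temperature, with 10 ug/mL donor/acceptor beads.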
BAZ2B inh: inhibitors of human BAZ2B bromodomain; AID 504333; AlphaScreen BAZ2B-H3K14Ac peptide displacement; 360,000 tested, 4.4% active; Potency, µM (highest dose often 114 µM), hits mostly inhibitors; note: nearly all actives have a fitted effect of over 60% in size
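Protein-peptide AlphaScreen: BAZ2B 50 nM, b-H3K14Ac 50 nM, 1x PBS pH 7.4 + 0.01% Tween-20. Preincubation 30 min RT; cpd 30 min RT (top 110 uM); beads 20 min RT, light-protected.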
12-LOX inh: ALOX12 (human) lipoxygenase inhibition; Potency, µM (series often up to 108 µM), most hits filed as inhibitors; 580,000 tested, 1.1% active; P18054; AID 1671190; purified 12hLO, xylenol orange hydroperoxide absorbance
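Purified human 12hLO at 150 nM in 25 mM Hepes, 0.01% Triton X-100, pH 7.0, preincubated 15 min at room temperature with compound. Reaction started with 40 uM arachidonic acid, 30 min at room temperature. Hydroperoxide measured by Fe-xylenol orange, 573/405 nm absorbance ratio.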
Of the large screens only hits and unclear results are named; the others gave an inactive call. Calls come from the whole dose curve; as a rule, active = well fitted curve in the direction sought with a large enough effect; inconclusive = small, poorly fitted or top-dose-only effect, or another doubt; inactive = no such curve, though single readings can be large; an effect the other way counts as inactive or inconclusive.

Nc1ccc2nn(-c3ccccc3)nc2c1	PLK1 PBD inh 21µM, 12-LOX inh inconclusive (no result: G9a inh)
Cc1c(Cl)cnc(NC(=O)COC(=O)c2cc3c(s2)CCC(C)C3)c1Cl (configuration not stated)	G9a inh 35µM
CCn1c2ccccc2c2nnc(SCC(=O)N(C)C3CCS(=O)(=O)C3)nc21 (configuration not stated)	G9a inh inconclusive
CCCOc1ccc(CCc2n[nH]c(=S)n2-c2ccccc2)cc1	G9a inh 5.6µM, 12-LOX inh inconclusive
COc1ccc(C(=O)[C@H]2[C@H]3C(=O)N(c4ccc(OC(C)=O)cc4)C(=O)[C@H]3C3C=CC=NN32)cc1 (some centres not stated)	none (no result: G9a inh)
COc1cccc(CN2CCOC3(CCN(Cc4ccc(F)cc4F)CC3)C2=O)c1	none (no result: G9a inh, PLK1 PBD inh, JMJD2A Tudor inh, HP1b binding inh, BAZ2B inh)
COc1cc(/C=N/NC(=O)c2cccc(S(=O)(=O)N3CCOCC3)c2)cc(OC)c1O	G9a inh 40µM
COc1ccc(S(=O)(=O)N2CCOC2CNC(=O)C(=O)NCc2cccnc2)cc1OC (configuration not stated)	BAZ2B inh inconclusive
CCO/C=C1/C(=O)N(C(C)=O)c2ccccc21	G9a inh 10µM
COC(=O)C1CCN(C(=O)c2ccc(OC3CCN(Cc4ccccn4)CC3)cc2)CC1	JMJD2A Tudor inh inconclusive
Cc1ccc(S(=O)(=O)N2CCN(C)CC2)cc1[N+](=O)[O-]	none
CCN(CC)c1ccc(/C=N/NS(=O)(=O)c2ccc(C)c([N+](=O)[O-])c2)cc1	G9a inh 40µM, JMJD2A Tudor inh 35µM, HP1b binding inh inconclusive, BAZ2B inh inconclusive, 12-LOX inh inconclusive
CC(=O)N1CC(C)Oc2ccc(S(=O)(=O)NC(CC(=O)O)c3ccccc3)cc21 (configuration not stated)	none
Cc1cc(NC(=O)c2ccco2)ccc1NC(=O)Cc1cccs1	12-LOX inh inconclusive
CCOC(=O)N1CCC(NC(=O)CS(=O)(=O)Cc2nc(-c3ccccc3C)oc2C)CC1	G9a inh inconclusive
CC(=O)Nc1ccc(/C=N/Nc2nncc3ccccc23)cc1	none
Cc1cc2oc(=O)cc(CN3CCCC3)c2cc1Cl	12-LOX inh 6.3µM (no result: G9a inh, JMJD2A Tudor inh, HP1b binding inh, BAZ2B inh)
CC(C)(C)NC(=O)C(=O)NNC(=O)c1ccccc1Br	G9a inh 22µM, BAZ2B inh inconclusive
C/C(=N\NC(=O)c1ccn(C)n1)c1cccc(NC(=O)c2ccncc2)c1	JMJD2A Tudor inh 10µM
COc1cc(/C=C(\NC(=O)c2ccccc2)C(=O)NC(C(=O)O)c2ccccc2)cc(OC)c1OC (configuration not stated)	G9a inh 40µM
CCOc1ccccc1NC(=O)C(=O)N/N=C/c1cc(Br)ccc1O	JMJD2A Tudor inh inconclusive, BAZ2B inh 8.9µM
CC(=O)N1CCC(CC(=O)N(C)Cc2ccccc2)C1 (configuration not stated)	none (no result: G9a inh, PLK1 PBD inh, JMJD2A Tudor inh, HP1b binding inh, BAZ2B inh)
CCOCCCn1c(=S)[nH]c2cc(C(=O)NCCc3ccc(OC)c(OC)c3)ccc2c1=O	none (no result: G9a inh)
O=C(N/N=C/c1cc(Br)c(O)c(Br)c1)c1cc2c(ccc3ccccc32)o1	G9a inh inconclusive, PLK1 PBD inh 21µM, JMJD2A Tudor inh 79µM, HP1b binding inh inconclusive, BAZ2B inh 40µM, 12-LOX inh inconclusive
COc1cc(C(=O)NCc2cccs2)ccc1OCc1c(C)noc1C	none (no result: G9a inh, BAZ2B inh)
CC1=NN(C(=S)Nc2ccccc2)C(C)(C)C1	G9a inh 31.6µM
COc1ccccc1-c1ccc(SCc2ccc([N+](=O)[O-])cc2)nn1	none
COc1ccc(C2c3c(ccc4ccccc34)Oc3ncn4nc(Cc5ccccc5)nc4c32)cc1OC (configuration not stated)	none
O=C(NCc1n[nH]c(=S)n1-c1ccccc1Cl)c1ccc(S(=O)(=O)N2CCCCC2)cc1	G9a inh 10µM
COC(=O)c1nc(NC2=NCCCCC2)n[nH]1	G9a inh inconclusive, PLK1 PBD inh inconclusive, JMJD2A Tudor inh 79.4µM
Cc1n[nH]c(C)c1Sc1ccccc1N=Cc1cc([N+](=O)[O-])ccc1O	G9a inh 10µM (no result: PLK1 PBD inh, JMJD2A Tudor inh, HP1b binding inh, 12-LOX inh)
O=C(c1ccc(NS(=O)(=O)c2ccccc2)cc1)N1CCN(Cc2ccc3c(c2)OCO3)CC1	G9a inh 50µM
O=C(c1ccncc1)N1CCN(C(=O)c2ccncc2)CC1	none
O=C(COC(=O)c1ccncc1)Nc1cccc(Cl)c1	PLK1 PBD inh 21.2µM
CCOC(=O)C(NC(=O)NCc1ccc(F)cc1)(OCC)C(F)(F)F (configuration not stated)	none
COc1cc2c(cc1OC)C(CSc1ccccc1C(=O)O)=NC(C)(C)C2	G9a inh inconclusive, JMJD2A Tudor inh inconclusive, BAZ2B inh 79.4µM
C/C(=N\NC(=O)c1cccc(N/N=C(\C)c2cc(O)ccc2O)c1)c1cc(O)ccc1O	G9a inh inconclusive, JMJD2A Tudor inh 13µM, HP1b binding inh inconclusive, BAZ2B inh 11µM
COc1ccc(OC)c2sc(N(CCN(C)C)C(=O)/C=C/c3cccs3)nc12	JMJD2A Tudor inh inconclusive, 12-LOX inh inconclusive (no result: G9a inh)
CC(C)Cn1nc(C(=O)Nc2nc3c(s2)CCC3)c2ccccc2c1=O	none (no result: G9a inh, PLK1 PBD inh, JMJD2A Tudor inh, HP1b binding inh, BAZ2B inh)
O=C(O)CCCCCN1C(=O)/C(=C/c2ccncc2)SC1=S	G9a inh 79µM
Cc1nn(C(=O)CCC(=O)NCc2ccc(OC(C)C)cc2)c2ccccc12	none (no result: G9a inh)
COc1ccc2c(c1)CCc1c(C(=O)Nc3cnn(Cc4ccc(Cl)cc4Cl)c3)noc1-2	none (no result: PLK1 PBD inh)
COCCN1C(=O)c2ccccc2C(C(=O)Nc2ccc(OC)c(Cl)c2)C12CCCC2 (configuration not stated)	none (no result: G9a inh, PLK1 PBD inh, JMJD2A Tudor inh, HP1b binding inh, BAZ2B inh)
COCC1CCN(C(=O)c2cc(COc3ccc4ncccc4c3)on2)CC1	PLK1 PBD inh 17µM, JMJD2A Tudor inh 16µM (no result: G9a inh)
COc1ccc(CNC(=O)c2ccc3ccccc3n2)cc1	none
CSc1nnc(-c2cc(-c3ccc(C)cc3)nc3ccccc23)o1	G9a inh 7.9µM
O=C(N=Nc1c(O)[nH]c2ccc(Br)cc12)c1ccccc1-n1cccc1	G9a inh 25.1µM, JMJD2A Tudor inh 15.8µM, HP1b binding inh inconclusive, BAZ2B inh 31.6µM
OCCN1CCN(C(c2cccs2)c2ccc3cccnc3c2O)CC1 (configuration not stated)	G9a inh inconclusive, BAZ2B inh 20µM (no result: PLK1 PBD inh, JMJD2A Tudor inh, HP1b binding inh, 12-LOX inh)
CC1=C(C(=O)Nc2ccc(C)cc2C)C(c2ccc([N+](=O)[O-])cc2)n2ncc(C(=O)Nc3ccc(F)cc3)c2N1 (configuration not stated)	none (no result: PLK1 PBD inh)
CC(C)(C)OC(=O)N1Cc2ccccc2C[C@H]1C(=O)N1CCC[C@H]1C(=O)O	G9a inh 18µM
